For 22 compounds, outcome and Potency results are on record in PubChem BioAssay (NCATS).

Values without a mark were called inactive. Results filed as inconclusive are left out. Active and inactive are the calls of the source. Calls follow the shape of the dose curve; as a rule, active = well fitted curve in the direction sought with a large enough effect; inconclusive = small, poorly fitted or top-dose-only effect, or another doubt; inactive = no such curve, though single readings can be large; an effect the other way counts as inactive or inconclusive.

For test [1], the target named is ATP-dependent 6-phosphofructokinase (Trypanosoma brucei brucei) (UniProt O15648). The experiment in a line: qHTS Assay to Find Inhibitors of T. brucei phosphofructokinase: hit validation (AID 492961).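 Also: luminescence reports ADP formed as PFK phosphorylates fructose-6-phosphate with ATP.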 The following applies: T. brucei PFK, ADP-Glo luminescence; series mostly up to 24.3 µM. The method in brief:
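Compounds titrated; %activity normalized to 0x and 1x enzyme controls, curve-fitted. Readout: ADP-Glo luminescence after 45 min room-temperature reaction of 1.25 nM PFK, 0.1 mM ATP, 0.5 mM F6P, pH 8.0.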

In test [2] the test system is 7G8. The experiment in a line: qHTS profiling for inhibitors of Plasmodium falciparum proliferation (AID 504749). Also: nearly all actives have a fitted effect of over 60% in size. Also: potency is read from the fitted curve at half-maximal effect. To be noted: P. falciparum in erythrocytes, SYBR Green DNA, 72 h; series mostly up to 12.8 µM. The method in brief: (§1)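 Each compound contacts P. falciparum-infected red blood cells for 72 h at 37 C; lysis buffer (Tris, EDTA, saponin, Triton X, SYBR Green I) is added and fluorescence measured next morning; values normalized to controls.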

Test [3] has as its system AA1029. Described as above. To be noted: P. falciparum in erythrocytes, SYBR Green DNA, 72 h; series mostly up to 12.8 µM. The method in brief: as §1
In test [4] the test system is CP194. Described as above. To be noted: P. falciparum in erythrocytes, SYBR Green DNA, 72 h; series mostly up to 12.8 µM. The method in brief:
as §1

The test system of test [5] is CP211. The test is described as above. The following applies: P. falciparum in erythrocytes, SYBR Green DNA, 72 h; series mostly up to 12.8 µM. The essentials: as §1
Test [6] deals with CP215. Described as above. The following applies: P. falciparum in erythrocytes, SYBR Green DNA, 72 h; series mostly up to 12.8 µM. The method in brief:
as §1

Test [7] concerns CP335. The description is as above. To be noted: P. falciparum in erythrocytes, SYBR Green DNA, 72 h; series mostly up to 12.8 µM. The method in brief: as §1
Test [8] concerns DFO2036. Described as above. The following applies: P. falciparum in erythrocytes, SYBR Green DNA, 72 h; series mostly up to 12.8 µM. The method in brief:
as §1

For test [9], the system named is DIV17. The test is described as above. To be noted: P. falciparum in erythrocytes, SYBR Green DNA, 72 h; series mostly up to 12.8 µM. The essentials:
as §1

Test [10] has as its system GB4. Described as above. To be noted: P. falciparum in erythrocytes, SYBR Green DNA, 72 h; series mostly up to 12.8 µM. The essentials: as §1
Test [11] deals with P93_24. The test is described as above. The following applies: P. falciparum in erythrocytes, SYBR Green DNA, 72 h; series mostly up to 12.8 µM. The method in brief: as §1
Test [12] has as its system PC26. The description is as above. The following applies: P. falciparum in erythrocytes, SYBR Green DNA, 72 h; series mostly up to 12.8 µM. The method in brief: as §1
The subject of test [13] is TAB109. The test is described as above. To be noted: P. falciparum in erythrocytes, SYBR Green DNA, 72 h; series mostly up to 12.8 µM. The essentials:
as §1

Test [14] relates to CP203. The test is described as above. The following applies: P. falciparum in erythrocytes, SYBR Green DNA, 72 h; series mostly up to 12.8 µM. The essentials:
as §1

In test [15] the target is Cytochrome P450 3A4 (Homo sapiens) (UniProt P08684). The experiment in a line: qHTS Assay for Activators of Cytochrome P450 3A4 (AID 885). Also: nearly all actives have a fitted effect of over 65% in size. Also: potency is read from the fitted curve at half-maximal effect. The following applies: recombinant CYP3A4, Luciferin-PPXE luminescence, 60 min; series mostly up to 57.1 µM. The method in brief: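 CYP3A4 activity: Luciferin-PPXE O-dealkylation, 25uM substrate, 200mM KPO4, RT throughout. Read-out is luciferase luminescence; higher values reflect activation.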
Background: Quantitative high-throughput screening tests each substance at several concentrations.

Test [16] in a line: Confirmation and Secondary Assay for Modulators of Hemoglobin Beta Chain Splicing at IVS2 654 locus (AID 910).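 Also: HeLa cells stably carrying EGFP split by mutant beta-globin IVS2-654 intron.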 The following applies: HeLa EGFP-654 splicing reporter, GFP fluorescence, 48 h; series mostly up to 46.1 µM. The method in brief:
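HeLa cells stably expressing EGFP interrupted by β-globin IVS2-654 intron, seeded overnight in Opti-MEM/2% FCS, then treated 2 days at 37 °C. Restored splicing read as total peak GFP intensity per well by laser scanning cytometry (488 nm excitation, 500–520 nm emission); 500 nM antisense PNA as control.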

Test [17] can be described thus: Confirmation and Secondary Assay for Modulators of Hemoglobin Beta Chain Splicing at IVS2 705 locus (AID 930).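 Also: HeLa cells stably expressing the EGFP-705 splicing reporter.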 To be noted: HeLa EGFP-705 splicing reporter, GFP fluorescence, 48 h; series mostly up to 46.1 µM. The method in brief: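 Splice-correction reporter: EGFP cDNA split by beta-globin intron 2 bearing the 705 mutation, stably in HeLa. Compound incubation 2 days, 37C; fluorescent objects 5-250 µm summed per well.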

In test [18] the target is Cytochrome P450 2C9 (Homo sapiens) (UniProt P11712). Kind of test: qHTS Assay for Inhibitors and Substrates of Cytochrome P450 2C9 (AID 883). Also: nearly all actives have a fitted effect of over 60% in size. Also: potency is read from the fitted curve at half-maximal effect. The following applies: recombinant CYP2C9, luciferin-H luminescence, 60 min; series mostly up to 25.6 µM. The essentials:
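Human CYP2C9 (10nM) with Luciferin-H at 100uM (its KM) in 25mM KPO4; compound preincubated 10 min at 37C, then NADPH regeneration for 60 min at 37C. Luciferin read by luminescence after detection reagent; normalized to 57uM sulphaphenazole as full inhibition.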

Sequence of ATP-dependent 6-phosphofructokinase (Trypanosoma brucei brucei) (O15648 whole entry, looked up): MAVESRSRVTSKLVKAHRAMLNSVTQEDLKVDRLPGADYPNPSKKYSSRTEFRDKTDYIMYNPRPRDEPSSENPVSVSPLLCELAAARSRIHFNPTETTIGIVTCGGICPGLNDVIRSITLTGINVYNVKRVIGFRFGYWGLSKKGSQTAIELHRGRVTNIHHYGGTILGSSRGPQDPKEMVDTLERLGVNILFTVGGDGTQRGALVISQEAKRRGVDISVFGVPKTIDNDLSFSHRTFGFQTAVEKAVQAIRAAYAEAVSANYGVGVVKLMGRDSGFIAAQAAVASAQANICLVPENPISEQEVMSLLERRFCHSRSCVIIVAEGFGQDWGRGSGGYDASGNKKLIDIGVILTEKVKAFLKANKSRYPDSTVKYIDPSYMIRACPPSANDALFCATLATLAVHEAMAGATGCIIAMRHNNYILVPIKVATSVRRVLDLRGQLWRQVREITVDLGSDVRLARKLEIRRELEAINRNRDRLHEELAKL
Sequence of Cytochrome P450 3A4 (Homo sapiens) (P08684 whole entry, looked up): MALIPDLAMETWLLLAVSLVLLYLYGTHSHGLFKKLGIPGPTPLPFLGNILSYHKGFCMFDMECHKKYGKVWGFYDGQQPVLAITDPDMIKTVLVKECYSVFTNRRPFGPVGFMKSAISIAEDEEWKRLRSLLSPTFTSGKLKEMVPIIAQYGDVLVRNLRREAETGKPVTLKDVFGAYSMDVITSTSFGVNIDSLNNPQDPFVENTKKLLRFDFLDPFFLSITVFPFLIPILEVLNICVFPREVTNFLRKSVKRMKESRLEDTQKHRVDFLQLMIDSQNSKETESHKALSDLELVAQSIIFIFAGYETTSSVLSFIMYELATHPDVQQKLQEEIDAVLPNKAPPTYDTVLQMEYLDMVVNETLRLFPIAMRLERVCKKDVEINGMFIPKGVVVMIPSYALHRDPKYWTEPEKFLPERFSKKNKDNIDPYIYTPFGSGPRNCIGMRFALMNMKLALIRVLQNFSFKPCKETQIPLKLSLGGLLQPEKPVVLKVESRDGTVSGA
Sequence of Cytochrome P450 2C9 (Homo sapiens) (P11712 whole entry, looked up): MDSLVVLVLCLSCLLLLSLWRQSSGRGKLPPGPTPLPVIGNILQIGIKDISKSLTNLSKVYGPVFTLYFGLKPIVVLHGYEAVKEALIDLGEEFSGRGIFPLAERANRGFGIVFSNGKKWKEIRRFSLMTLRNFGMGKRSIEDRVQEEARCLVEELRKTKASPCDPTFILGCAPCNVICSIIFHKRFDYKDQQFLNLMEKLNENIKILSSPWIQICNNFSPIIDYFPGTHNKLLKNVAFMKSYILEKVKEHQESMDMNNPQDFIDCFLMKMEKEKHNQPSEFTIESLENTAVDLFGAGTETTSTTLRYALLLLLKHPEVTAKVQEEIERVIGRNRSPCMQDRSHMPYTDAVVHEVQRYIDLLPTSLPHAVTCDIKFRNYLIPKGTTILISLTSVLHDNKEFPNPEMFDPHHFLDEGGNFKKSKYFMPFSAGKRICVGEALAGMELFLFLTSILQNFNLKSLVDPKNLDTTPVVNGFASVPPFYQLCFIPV

As to `CCc1c(C)[nH]c2c1C(=O)[C@H](CN1CCOCC1)CC2`, the compound was called inactive in test [1]. The Potency result in test [2], in [3], in test [4], in [5], in [6] and in test [7] was “inactive” in each case. For the same compound, the Potency entry in test [8], in test [9], in test [10], in test [11], in test [12] and in test [13] was “inactive” each time.

Turning to `CO[C@@H]1C[C@H](O[C@H]2[C@@H](C)[C@H](O[C@@H]3O[C@@H](C)C[C@@H](N(C)C)[C@@H]3OC(C)=O)[C@H](C)C[C@]3(CO3)C(=O)[C@H](C)[C@H](OC(C)=O)[C@H](C)[C@H](C)OC(=O)[C@@H]2C)O[C@H](C)[C@@H]1OC(C)=O`, in test [1], the compound was called inactive. The Potency result in test [2], in test [3], in [4], in test [14], in test [5] and in test [6] was “inactive” throughout. Besides, the Potency entry in test [8], in test [9], in [11], in [12] and in test [13] was “inactive” throughout.

Take `CC(=O)O[C@H]1C[C@@]2(C)[C@H](C[C@@H](O)[C@H]3[C@@]4(C)CC[C@@H](O)[C@@H](C)[C@H]4CC[C@@]32C)C1=C(CCC=C(C)C)C(=O)O`: the compound was called inactive in test [1]. The Potency result in test [3], in test [4], in test [14], in test [5], in test [6] and in test [7] was “inactive” throughout. In addition, the Potency entry in [8], in test [10], in test [11], in test [12] and in test [13] was “inactive” throughout.

On to `C[C@H](O)Cn1cnc2c1c(=O)n(C)c(=O)n2C`, for which the Potency result in [2], in test [3], in test [4], in test [14], in test [5] and in test [6] was “inactive” throughout. For the same compound, the Potency entry in test [7], in [8], in test [9], in test [10], in [11] and in [12] was “inactive” in each case. Moreover, the Potency result in test [13] is “inactive”.

Regarding `CC(=O)OCC(=O)[C@@]1(O)[C@H](C)C[C@@H]2[C@H]3CCC4=CC(=O)C=C[C@]4(C)[C@]3(F)[C@@H](O)C[C@@]21C`, in [1], the compound was called inactive. The Potency entry in [2], in test [3], in test [4], in test [14], in test [5] and in test [6] was “inactive” each time. The Potency result in test [7], in [9], in test [10], in [11], in [12] and in test [13] was “inactive” in each case.

As for `C[N+]12CCC(CC1)[C@@H](OC(=O)C(O)(c1ccccc1)c1ccccc1)C2`, the Potency entry in test [2], in test [3], in test [7], in test [11] and in test [13] was “inactive” throughout.

On to `COC(=O)[C@@H]1[C@@H]2C[C@H]3c4[nH]c5cc(OC)ccc5c4CCN3C[C@@H]2C[C@H](OC(=O)c2cc(OC)c(OC)c(OC)c2)[C@H]1OC`, for which, in test [15], the Potency entry was “inactive”.

For `COc1cc(C2Oc3cc(C4Oc5cc(O)cc(O)c5C(=O)C4O)ccc3OC2CO)ccc1O` (stereo not given), the Potency entry in test [15], in test [16] and in [17] was “inactive” throughout.

Consider `Cc1noc(C)c1-c1nc(Nc2ccncc2)c2ccccc2n1`, for which the Potency entry in test [15], in test [16] and in [17] was “inactive” in each case.

In the case of `COc1ccc(OC)c([C@H](O)CNC(=O)CN)c1`, the compound was classed as inactive in test [1]. Further, the Potency result in test [2], in [3], in test [4], in [14], in test [5] and in [6] was “inactive” throughout. The Potency result in test [7], in test [8], in [9], in test [10], in [11] and in [12] was “inactive” throughout. In addition, the Potency result in [13] is “inactive”.

For `CO[C@H]1[C@H](O[C@H]2O[C@@H](C)[C@@H](O[C@@H]3C[C@](C)(O)[C@H](O)[C@H](C)O3)[C@@H](N(C)C)[C@@H]2O)[C@@H](CC=O)C[C@@H](C)[C@@H](O[C@H]2CC[C@H](N(C)C)[C@H](C)O2)/C=C\C=C/C[C@@H](C)OC(=O)C[C@H]1O`, in test [1], the compound was called inactive. The Potency result in test [8], in test [9] and in test [12] was “inactive” each time. For the same compound, the Potency in test [13] is 1.58 µM (active).

Turning to `CCN[C@@H]1C[C@H](N)[C@H](O[C@H]2OC(CN)=CC[C@H]2N)[C@@H](O)[C@H]1O[C@H]1OC[C@@](C)(O)[C@@H](NC)[C@@H]1O`, the outcome in test [1] was inactive. The Potency result in test [2], in test [3], in test [4], in test [14], in [5] and in test [6] was “inactive” in each case. The Potency result in [7], in test [8], in test [9], in test [10], in [11] and in test [12] was “inactive” each time. In [13], the Potency entry was “inactive”.

Take `CC(=O)OCC(=O)[C@@]1(OC(C)=O)[C@H](C)C[C@H]2[C@@H]3C[C@H](F)C4=CC(=O)C=C[C@@]4(C)[C@]3(F)[C@H](O)C[C@@]21C`: in test [15], the Potency is 6.31 µM (active).

As to `c1ccc2c(c1)CCC[C@@H]2C1=NCCN1`, the result in test [1] was inactive. Further, the Potency entry in test [2], in test [3], in test [4], in test [14], in test [5] and in test [6] was “inactive” in each case. The Potency result in [7], in test [8], in test [9], in [10], in test [11] and in test [12] was “inactive” in each case. Besides, the Potency entry in [13] is “inactive”.

Turning to `Cc1cccc(C)c1NC(=O)[C@H](C)N`, the compound was called inactive in [1]. In addition, the Potency entry in test [2], in test [3], in test [7], in [8], in test [11] and in [13] was “inactive” each time.

In the case of `COc1ccccc1OC[C@H](O)CO`, the outcome in test [1] was inactive. The Potency result in test [2], in test [3], in [4], in test [14], in test [5] and in test [6] was “inactive” throughout. Further, the Potency entry in test [7], in test [9], in test [10], in test [11], in test [12] and in [13] was “inactive” each time.

With `Cc1ccc2c(c1)c1c3n2CCN[C@H]3CCC1`, the compound was classed as inactive in test [1]. For the same compound, the results for the Potency in [2] and in [9] were 6.31 µM (active) and 12 µM (active), respectively. In addition, the Potency entry in test [5], in test [6], in [8] and in [11] was “inactive” each time.

For `Cc1ncc([N+](=O)[O-])n1C[C@H](O)CCl`, the call in test [1] was inactive. Besides, the Potency entry in [2], in test [3], in test [4], in test [14], in test [5] and in test [6] was “inactive” throughout. In addition, the Potency entry in test [7], in test [9], in test [10], in [11] and in [12] was “inactive” in each case.

`CCN[C@@H]1CN(CCCOC)S(=O)(=O)c2sc(S(N)(=O)=O)cc21`: the call in [1] was inactive. Moreover, the Potency entry in test [2], in test [3], in [4], in test [14], in test [5] and in test [6] was “inactive” each time. In addition, the Potency result in [7], in [8], in test [9], in test [10], in test [11] and in [12] was “inactive” each time. For the same compound, the Potency result in test [13] was “inactive”.

For `CC#C[C@@]1(O)CC[C@H]2[C@@H]3CCC4=CC(=O)CCC4=C3[C@H](c3ccc(N(C)C)cc3)C[C@]21C`, the Potency in test [18] is 3.98 µM (active).

Take `CC[C@H](CO)NCCN[C@@H](CC)CO`: in test [18], the Potency result was “inactive”.

Regarding `COc1ccc(CNc2ncncc2-c2ccccc2CN(C)C)c(OC)c1`, the Potency result in test [16] and in test [17] was “inactive” throughout.
